Consider 102 molecules from PubChem BioAssay AID1259343 (VanderVen Lab, College of Veterinary Medicine, Cornell …, 2017).

Hit rate of the full screen: of about 6,200 compounds, about 2,900 (47%) were called active. So high a share suggests a set chosen from earlier hits. The list shows a part of the results. Values without a mark were called inactive. Rule as the data show it: active = inhibition above about 50%; inactive = the rest.

The experiment is described as follows: Mycobacterium tuberculosis growth inhibition, primary screen (AID 1259343). As to conditions: inhibition: at 10 µM, stronger effect = higher value; outcome: 10 uM.
Broadly, the inhibition is the relative decrease from the control value, in per cent. As for `Cc1ccc(OCC(=O)Nc2cc(-c3ccco3)nn2-c2nc(C)c(C)c(=O)[nH]2)cc1`, the inhibition was 101% (active).

Consider `O=C(Cc1c(F)cccc1Cl)Nc1nc2c(s1)CCCC2`, for which the inhibition was 95.5% (active).

`COc1ccc(C2Oc3ccccc3C3CC(c4ccccc4)=NN32)cc1OC` (configuration not stated): the inhibition was -33.1%.

Turning to `c1ccc(-c2ccc(C(c3ccccc3)n3ccnc3)cc2)cc1` (configuration not stated), the inhibition is 79.7% (active).

Turning to `CCCc1cc(NCC2CCCO2)n2nc3nc(C)cc(C)c3c2n1` (configuration not stated), the inhibition is 98.6% (active).

In the case of `CCNC(=O)CSc1nnc(-c2ccccc2)o1`, the inhibition is 92.3% (active).

Turning to `COc1ccccc1OCCCCOc1ccc(I)cc1`, the inhibition was 91.3% (active).

Take `CCOc1ccc(NC(=O)CSc2nc(=O)n3ccccc3n2)cc1`: the inhibition was 2.8%.

Consider `CCCCCCCC1C(C#N)=C(N)SC(N)=C1C#N`, for which the inhibition was 93.5% (active).

`Cc1cc(=O)[nH]c(-n2nc(C3CC3)cc2NC(=O)c2cc(Cl)ccc2Cl)n1`: the inhibition is -15.9%.

Turning to `CCOC(=O)c1c(C)c(C(=O)NC2CC(C)CC(C)(C)C2)c(C)n1CC` (configuration not stated), the inhibition was 93.8% (active).

For `c1nc(NN=C2C3CC4CC(C3)CC2C4)c2c3c(sc2n1)CCC3`, the inhibition was 100% (active).

As to `CC(Cl)C(=O)N1CCC(Cc2ccc(C(F)(F)F)cc2)CC1` (configuration not stated), the inhibition was 90.3% (active).

On to `Cc1cc(C)cc(NC(=O)COc2coc(CN3CCc4ccccc43)cc2=O)c1`, for which the inhibition is 69.1% (active).

As to `CCOc1ccccc1N=Cc1c(C)c(C#N)c2[nH]c3ccccc3n2c1=O`, the inhibition is 1.57%.

For `CCCc1cc(=O)[nH]c(-n2nc(C)cc2NC(=O)c2ccccc2)n1`, the inhibition is 101% (active).

`COc1cccc(OC)c1OCCOc1ccc(Br)cc1Cl`: the inhibition was 82% (active).

For the molecule `Cc1ccc(C(=O)NCC2CCCCC2)c(C2CCN(C(=O)c3ccccc3)CC2)n1`, the inhibition was 31.2%.

For `OCc1cc(-c2cc3ccccc3o2)on1`, the inhibition was 8.03%.

As for `O=c1ccc(-c2ccc(F)cc2)nn1Cc1cccc(C(F)(F)F)c1`, the inhibition was 35.1%.

Take `CCOC(=O)c1ccc(N=Cc2c(O)c([N+](=O)[O-])cc3oc4c(c23)CCCC4)cc1`: the inhibition was 97.7% (active).

Consider `c1cc2c(s1)CCN(Cc1nc(-c3ccc4c(c3)OCO4)no1)C2`, for which the inhibition was 22.1%.

`COc1ccc(NC(=O)c2ccc(-c3ccc(C(C)=O)cc3)o2)cn1`: the inhibition was -28.8%.

With `CCCCN1C(=O)C(=Cc2cccnc2)SC1=Nc1ccc(OC)cc1`, the inhibition is 87.8% (active).

In the case of `CCOC(=O)C1C(=O)CC(O)(c2ccc(Br)cc2)CC1C=C(Cl)Cl` (configuration not stated), the inhibition is 34%.

On to `O=C(c1ccc([N+](=O)[O-])cc1)N1CCN(c2nc(-c3ccccc3)c3cc(Cl)ccc3n2)CC1`, for which the inhibition was 68% (active).

As to `Cc1cccc2sc(NC(=O)C3CC4CCC3C4)nc12` (configuration not stated), the inhibition was 85.8% (active).

In the case of `O=C1/C(=C/c2ccc(O)cc2)C(N2CCOCC2)=NN1c1ccc([N+](=O)[O-])cc1`, the inhibition is 36.6%.

Take `COc1ccc(NC(=O)c2sc(=O)n(Cc3ccc(C)cc3)c2C)cc1OC`: the inhibition is 41.4%.

Turning to `CCC1CCCCN1C(=O)c1ccc(-c2ccc(F)cc2)s1` (configuration not stated), the inhibition was 94.5% (active).

As to `O=[N+]([O-])c1cc(S(=O)(=O)Oc2cccc(Cl)c2Cl)ccc1Cl`, the inhibition was -21.3%.

`Cc1cc2cc(CNC(=S)Nc3ccccc3)ccc2n1C`: the inhibition is 49.3%.

As for `Fc1ccccc1CSc1ncnc2c1nnn2Cc1ccccc1`, the inhibition was 10.4%.

Regarding `CCCc1cc(=O)[nH]c(-n2nc(C)cc2NC(=O)c2cc(OC)cc(OC)c2)n1`, the inhibition was -22.1%.

Regarding `Cc1cc(C(=O)O)c(C)n1C`, the inhibition is -7.58%.

For the molecule `O=C(NC1CCS(=O)(=O)C1)c1ccc(-c2ccc(F)cc2)s1` (configuration not stated), the inhibition was 79% (active).

Consider `CC(c1ccc(Cl)cc1)N(C)C(=O)c1ccc[nH]1` (configuration not stated), for which the inhibition is -3.09%.

Consider `Cc1cc(NC(=O)Cc2ccccc2)n(-c2nc(C)c(C)c(=O)[nH]2)n1`, for which the inhibition was 99.4% (active).

With `Cc1cc(NC(=O)C(C)C)n(-c2nc3c(c(=O)[nH]2)CCC3)n1`, the inhibition is 101% (active).

Take `CCc1cc(=O)[nH]c(-n2nc(C)cc2NC(=O)c2ccccc2)n1`: the inhibition was 102% (active).

As to `Cc1ccc(CN2CCN(N=CC(Br)=Cc3ccccc3)CC2)c(C)c1`, the inhibition was 98.3% (active).

Regarding `Cc1cc(NC(=O)c2cccc([N+](=O)[O-])c2C)n(-c2nc(C)c(C)c(=O)[nH]2)n1`, the inhibition was 98.3% (active).

Consider `NS(=O)(=O)c1ccc2c(c1)CCN2Cc1cc(F)cc2c1OCOC2`, for which the inhibition is 3.61%.

Regarding `CC(NC(=O)CCc1nnc(Cc2ccc(-c3ccccc3)cc2)o1)c1ccccc1` (configuration not stated), the inhibition was 37.7%.

Turning to `CC1CCC(N(C(=O)Nc2nccs2)C2CC2)CC1` (configuration not stated), the inhibition is 53.1% (active).

For `Nc1cccc(-c2cc(Nc3ccc(Oc4ccccc4)cc3)ncn2)c1`, the inhibition is 9.35%.

Take `Fc1cc(F)cc(-c2cncc(COc3ccc(F)cc3F)c2)c1`: the inhibition was 59.7% (active).

As for `COc1cc(/C=C/CN2CCCC(C(=O)Nc3ccc(-c4ccco4)cc3)C2)ccc1O` (configuration not stated), the inhibition was 45.7%.

Take `O=C(Nc1cc(F)ccc1F)c1ccc(NC(=O)C2CC2)s1`: the inhibition was 23.9%.

For `COc1ccc(OCCN2C(=O)CN(/C=C/c3ccccc3)C2=O)cc1`, the inhibition is -5.21%.

In the case of `Cc1cc2c(F)ccc(C)c2nc1N1CCC(O)(C(=O)O)CC1`, the inhibition was 86% (active).

On to `COc1ccc(Oc2ccc(C(=O)N[C@H]3CCCC[C@@H]3O)cc2)cc1`, for which the inhibition was 80.8% (active).

Take `CS(=O)(=O)N(c1ccccc1Cl)S(=O)(=O)c1ccc(Cl)c([N+](=O)[O-])c1`: the inhibition is 70.4% (active).

As for `CCc1nc(C)c(C(=O)Nc2ccc(CCC(F)(F)F)cc2)s1`, the inhibition was 66.2% (active).

On to `CN(C)C(=O)CSCC(=O)O`, for which the inhibition was -0.78%.

As to `c1ccc(-c2cnnc(N3CCCCCCC3)n2)cc1`, the inhibition was 48.8%.

Turning to `COc1cccc(CC2(CO)CCCN(C(=O)Nc3cccc(C(F)(F)F)c3)C2)c1` (configuration not stated), the inhibition was 11%.

Consider `O=C(CC1CCCC1)N1CC=C(c2ccc(O)cc2)CC1`, for which the inhibition was 41%.

As for `CC1CC(C)CN(C(=O)c2cc3c(s2)CCC3)C1` (configuration not stated), the inhibition was 8.3%.

In the case of `Cc1nc(COc2ccc3c(-c4ccccc4F)noc3n2)cs1`, the inhibition is 62.8% (active).

`CC(C)Oc1ccc(NC(=O)C2CCOCC2)cc1Cl`: the inhibition was 95.4% (active).

Consider `COc1ccc(-c2[nH]ncc2CNC(=O)CC2COCCN2)cc1` (configuration not stated), for which the inhibition was -11.1%.

Turning to `CCCc1cc(=O)[nH]c(-n2nc(C)cc2NC(=O)C(C)(C)Oc2ccc(Cl)cc2)n1`, the inhibition was 2.87%.

Turning to `CN(Cc1ccc(C(N)=O)cc1)c1cccc(F)c1C#N`, the inhibition is 13.8%.

Take `Fc1ccc(F)c(-c2csc(Nc3ccc4c(c3)OCCO4)n2)c1`: the inhibition is 22.8%.

On to `Cc1oc(-c2cc3c(cc2Cl)OCO3)nc1CN1CCCC1c1ccc(F)cc1` (configuration not stated), for which the inhibition is 19.7%.

Turning to `CCOC(=O)C1(CCOc2ccccc2)CCN(Cc2cc3ccccc3[nH]2)CC1`, the inhibition result is “inactive”.

Turning to `FC(F)(F)c1nnc2n1Nc1nc3ccccc3nc1S2`, the inhibition is 100% (active).

Consider `COC(=O)C1=C(C)N(C)C(=O)C12c1ccccc1-c1oc(N)nc12` (configuration not stated), for which the inhibition is 58.3% (active).

Consider `O=C(NC(c1ccccc1)c1ccc2ccccc2n1)C1CCN(Cc2ccc(Oc3ccccc3)cc2)CC1` (configuration not stated), for which the inhibition was 56.5% (active).

In the case of `COc1cccc(C(=O)Nc2ccc(Oc3ccc(F)cc3)nc2)c1OC`, the inhibition is 45%.

`Cc1cccn2c(=O)c(C=NCCO)c(NCc3ccco3)nc12`: the inhibition was 45.5%.

Consider `COc1ccc(N=Cc2cc([N+](=O)[O-])ccc2OC(F)F)cc1`, for which the inhibition was 79.9% (active).

Turning to `COc1ccc(OCCCCOc2ccc(Br)cc2)cc1`, the inhibition was 81.2% (active).

`O=C(Nn1cc([N+](=O)[O-])cn1)c1cccc(COc2ccc(Br)cc2)c1`: the inhibition was 78.8% (active).

On to `FC(F)(F)c1cccc(C(OCCN2CCN(Cc3ccco3)CC2)c2ccccc2)c1` (configuration not stated), for which the inhibition is -3.93%.

On to `Cc1ccc(C2=NNC(=NCc3ccc4c(c3)OCO4)SC2)s1`, for which the inhibition was 18.8%.

For `Fc1ccc(NN=Cc2c[nH]c3ccccc23)c(F)c1`, the inhibition was 90.6% (active).

As for `CN(C)CC[C@H](c1ccc(Cl)cc1)c1ccccn1`, the inhibition was 35.8%.

With `COc1ccc(F)cc1C(=O)C1CCCN(C(=O)Nc2ccc(SC)cc2)C1` (configuration not stated), the inhibition was 2.1%.

As to `c1cncc(-c2nc(N3CCCC4CCCCC43)c3ccccc3n2)c1` (configuration not stated), the inhibition was -13.1%.

As for `N#Cc1nc(NC(=O)c2ccc(N3CCCC3)c(F)c2)[nH]c1C#N`, the inhibition is 70.6% (active).

Turning to `COc1ccc(CC2CCN(C(=O)Nc3cccc(F)c3)CC2)cc1`, the inhibition was 74.8% (active).

Regarding `CC(Cc1ccccc1Cl)NC(=O)c1ccccn1` (configuration not stated), the inhibition is 70.5% (active).

`Cc1ccc(NC(=O)c2cc3c(C(F)(F)F)cc(=O)[nH]c3o2)c(Cl)c1`: the inhibition is 101% (active).

`O=c1c2c3c(sc2ncn1Cc1cccc2ccccc12)CCCC3`: the inhibition was 21.4%.

On to `Cc1ccc(CNC(=O)c2c[nH]c3c(c(C)nn3-c3ccccc3)c2=O)cc1`, for which the inhibition was 49.8%.

As to `CC(C)c1ccc2[nH]c3c(c2c1)CCC/C3=N\N=C/c1ccncc1`, the inhibition is 78.2% (active).

Regarding `CN(CCOc1ccccc1)C(=O)c1cc(COc2c(F)cccc2F)on1`, the inhibition was 84.2% (active).

As to `O=C(Nc1ccccc1OCCCc1ccccc1)c1ccccn1`, the inhibition was 22.6%.

For the molecule `COc1ccc(C(=O)C=Cc2ccccc2Br)c(OC)c1`, the inhibition is 23.5%.

In the case of `Oc1ccc(C=NNc2ncc(C(F)(F)F)cc2Cl)c(O)c1O`, the inhibition is 17.8%.

For `Cc1nn(CC(O)COc2ccc3c(c2)CCC3)c(C)c1C` (configuration not stated), the inhibition was 74.7% (active).

In the case of `Cc1ccc(F)cc1NC(=O)N1CCN(CCCOC(c2ccc(Cl)cc2)c2ccc(Cl)cc2)CC1`, the inhibition is 6.69%.

With `Cc1nc(Cc2noc(CC3CC4CCC3C4)n2)no1` (configuration not stated), the inhibition is 66.8% (active).

As for `COc1ccc(/C=C/c2nc3cc(C)ccc3s2)cc1O`, the inhibition is 23.6%.

Turning to `CC1(C)[C@H]2CC[C@@H](CNC(=O)c3cc(=O)n(-c4ccccc4)[nH]3)[C@@H]1C2`, the inhibition is 23.3%.

As to `COc1cc(C(=O)NS(=O)(=O)c2ccc(C#N)cc2)ccc1C`, the inhibition is 21.9%.

With `O=C(Nc1ccc(-c2cscn2)cc1)C1CCCN(C(=O)Cc2ccccc2F)C1` (configuration not stated), the inhibition was 33.2%.

In the case of `CCCCNC(=S)N(C)N=Cc1c(F)c(F)c(F)c(F)c1F`, the inhibition is 58% (active).

As to `COc1ccc(OCc2cc(C(=O)N(C)CC3CCCCO3)no2)c(Cl)c1` (configuration not stated), the inhibition result was “inactive”.

For the molecule `Cc1nc2sc3c(c2c(=O)o1)CCCCC3`, the inhibition is 102% (active).
